For the assay, the target named is Dickkopf-related protein 1 (Homo sapiens) (UniProt O94907). Kind of assay: small molecules binding DKK1 protein – biochemical, small-molecule microarray, 635 nm fluorescence scan, primary screen (AID 1106).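 Further: score merges emission near 667 nm with signal to noise over three replicate slides.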 Conditions: higher = more signal.
Sequence of Dickkopf-related protein 1 (Homo sapiens) (O94907 whole entry, looked up): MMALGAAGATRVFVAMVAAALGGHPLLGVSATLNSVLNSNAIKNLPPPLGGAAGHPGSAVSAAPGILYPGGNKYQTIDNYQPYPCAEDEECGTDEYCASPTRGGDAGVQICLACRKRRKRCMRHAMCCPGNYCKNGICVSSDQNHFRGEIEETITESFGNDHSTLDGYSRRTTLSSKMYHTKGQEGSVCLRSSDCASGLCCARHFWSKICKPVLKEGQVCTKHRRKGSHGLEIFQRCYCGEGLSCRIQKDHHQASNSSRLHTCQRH
Regarding `Cc1ccc(S[C@]2(C(=O)NCCCN(C)C)CC(=O)N(Cc3cc(C(F)(F)F)cc(C(F)(F)F)c3)[C@@H]2c2ccc(CO)cc2I)cc1`, the composite z-score was -1.53. As for `CCC[C@@H]1C[C@@]1(CCC)[C@@H](NC(=O)c1ccccc1)c1cccc(Cl)c1`, the composite z-score was -0.202. The figure for `COc1ccccc1CN1C(=O)c2ccccc2[C@@]2(Cc3ccccc3N(CC(C)C)C2=O)[C@@H]1c1ccc(CO)cc1` is 0.0603. The value for `Cc1ccc(N2C(=O)c3ccccc3[C@@H](C(=O)NC3CC3)[C@@H]2c2ccc(CO)cc2)nc1` was -2.23; that for `C=C[C@H](CO[Si](CC)(CC)CC)N(Cc1ccc(OC(C)=O)c(OC)c1)S(=O)(=O)c1ccc(Br)cc1` was 0.0558; that for `O=C1NC(=O)C2C1C=CC(C(O)c1cc(C(F)(F)F)cc(C(F)(F)F)c1)N2Nc1ccccn1` (centres undefined) was 0.0665. The figure for `C[N+](C)(C)CCCC[C@@H]1NC(=O)[C@H]2C[C@@H](C(=O)NCCCCCCNC(=O)CS)[C@@H](c3cccc(OCCO)c3)N2C1=O` is -0.602. Compound `CC(C)NC(=O)[C@@H]1c2ccccc2C(=O)N(C2Cc3ccccc3C2)[C@H]1c1ccc(CO)cc1` returned a composite z-score of -0.224.

In turn, `C=C(CC1([C@@H](NP(=O)(c2ccccc2)c2ccccc2)[C@H]2C[C@@H]2CCCC)CC1)c1ccccc1` registered a composite z-score of 0.104. Take `CCOC(=O)C[C@H]1[C@H](OC(=O)c2ccc(C(=O)c3ccccc3)cc2)[C@@H](NC(=O)c2ccc3ccccc3n2)c2cc(OCCCO)ccc2N1C(=O)c1ccccc1`: the composite z-score is 0.271. The figure for `O=C1C[C@@](C(=O)NCCN2CCOCC2)(c2ccc([N+](=O)[O-])cc2)[C@@H](c2ccc(CO)cc2)N1CC12CC3CC(CC(C3)C1)C2` is 0.912. `CC(C)=CCN[C@H](CO)c1ccccc1` yielded a composite z-score of 0.749.

As to `COC(=O)[C@@]1(Cc2ccc(OC)cc2)[C@H]2c3cc(C(=O)N(C)C)n(C)c3C[C@H]2CN1C(=O)c1ccccc1`, the composite z-score is -0.105. The figure for `CN1C(=O)C2C=CC(C(O)c3ccc([N+](=O)[O-])cc3)N(N3CCCCC3)C2C1=O` (centres undefined) is -0.0607; for `CC(=O)n1cc(C(O)C2C=CC3C(=O)N(c4ccccc4)C(=O)C3N2Nc2ccc([N+](=O)[O-])cc2)c2ccccc21` (centres undefined) it is -0.113; for `O=C(c1ccccc1)N1Cc2ccccc2C[C@@]2(COC(c3ccc(OCCCO)cc3)=N2)C1=O` it is 0.146. Regarding `O=C(c1ccccc1)N1C(=O)[C@]2(COC(c3ccc(OCCCO)cc3)=N2)Cc2ccccc21`, the composite z-score was 0.427. The figure for `CCCC[C@@H]1C[C@H]1[C@@H](NC(=O)c1ccccc1)c1ccc(C(=O)OC)cc1` is -1.57. `COc1cc2c(cc1O)C(C1CC1)N(Cc1sc3ccccc3c1Cl)CC2` (centres undefined) had a composite z-score of -0.467. Turning to `O=C1N(Cc2ccccc2)c2ccccc2[C@@H]2OC(c3ccc(OCCCO)cc3)=N[C@]12CCS(=O)(=O)c1ccccc1`, the composite z-score is 0.0435. For the compound `CO[C@H]1O[C@H](CO)[C@@H](OC(=O)Nc2cccc(F)c2)[C@H](OC(=O)Nc2ccccc2)[C@@H]1OC(=O)Nc1ccccc1`, the composite z-score is -0.259. `COc1ccc(CCNC(=O)[C@@]2(Sc3ccc(C)cc3)CC(=O)N(C(C)C)[C@@H]2c2ccc(CO)cc2I)cc1`: the composite z-score was -0.267. `Cc1ccc(S[C@]2(C(=O)NCCCN(C)C)CC(=O)N(Cc3cc(C(F)(F)F)cc(C(F)(F)F)c3)[C@@H]2c2ccc(CO)cc2)cc1` showed a composite z-score of -1.62. The compound `CC(C)NC(=O)[C@@]1(c2ccc([N+](=O)[O-])cc2)CC(=O)N(C2CCCCC2)[C@@H]1c1ccc(CO)cc1I` gave a composite z-score of -0.566.

These data come from PubChem BioAssay.
